{
  "source": "PubChem BioAssay AID1259240",
  "about": "(Keith Lab, Institute of Cancer Science, University of …, 2017)",
  "note": "The source made the active and inactive calls. Rule as the data show it: active = fold change mostly below about -2 (no sharp cut-off); inactive = mostly above about -1.8.",
  "data": [
    {"assay": "modulation of TERT promoter-driven luciferase – cell-based, luciferase reporter, human, primary screen (AID 1259240)", "settings": "A2780 TERT promoter luciferase reporter, 16 h; at 20 µM, fold versus average of vehicle-only wells", "values": [
      {"smiles": "O=C(NCc1ccc(Cl)cc1)c1c[nH]n2c(=O)cc(C3CCNCC3)nc12", "fold change": "-1.87 (inactive)"},
      {"smiles": "Cc1ccc(-c2n[nH]c3c2C(c2cccc(O)c2)NC3=O)cc1", "note": "(centres undefined)", "fold change": "-1.62 (inactive)"},
      {"smiles": "CC(C)(C)OC(=O)CN1C(=O)c2ccccc2S1(=O)=O", "fold change": "1.98 (inactive)"},
      {"smiles": "O=C(O)CN1C(=O)/C(=C\\c2ccc(-c3ccccc3)o2)SC1=S", "fold change": "-1.88 (inactive)"},
      {"smiles": "CCC(=O)N1CCc2cc(S(=O)(=O)CCC(=O)NCC3COc4ccccc4O3)ccc21", "note": "(centres undefined)", "fold change": "-1.32 (inactive)"},
      {"smiles": "COC(=O)c1cccnc1-n1c(=O)c2cccnc2n(Cc2ccc(C#N)cc2)c1=O", "fold change": "-1.61 (inactive)"},
      {"smiles": "CC(CC(=O)N1CCN(c2ccc([N+](=O)[O-])cc2)CC1)CC1=NS(=O)(=O)c2ccccc2N1", "note": "(centres undefined)", "fold change": "-1.48 (inactive)"},
      {"smiles": "CSc1ccc(-c2nc3sccn3c2Nc2ccccc2)cc1", "fold change": "-1.05 (inactive)"},
      {"smiles": "Cc1[nH]nc2c1C(c1cccs1)NC2=O", "note": "(centres undefined)", "fold change": "-1.17 (inactive)"},
      {"smiles": "CCc1ccc2[nH]cc(S(=O)(=O)c3ccc(F)cc3)c(=O)c2c1", "fold change": "-1.48 (inactive)"},
      {"smiles": "CCC(C)(C)C(=O)Nc1nc2c(s1)C(=O)CC(C)(C)C2", "fold change": "1.17 (inactive)"},
      {"smiles": "COc1ccc(S(=O)(=O)c2cc3ccc(O)cc3oc2=O)cc1OC", "fold change": "-1.34 (inactive)"},
      {"smiles": "CCc1ccc(C2C3=C(CC(C)(C)CC3=O)NC3=C2C(=O)c2ccccc23)cc1", "note": "(centres undefined)", "fold change": "-2.26 (active)"},
      {"smiles": "O=c1[nH]cnc2c1c(-c1ccccc1)cn2-c1ccc(F)cc1", "outcome": "inactive"},
      {"smiles": "CN(CC(=O)NCc1cccs1)S(=O)(=O)c1ccc2c(c1)n(C)c(=O)c(=O)n2C", "fold change": "1.51 (inactive)"},
      {"smiles": "O=c1oc2cc(O)ccc2cc1-c1nnc(Nc2ccccc2)s1", "outcome": "active"},
      {"smiles": "O=C(NCCc1c[nH]c2ccccc12)c1ccc(NC2=NC3CS(=O)(=O)CC3S2)cc1", "note": "(centres undefined)", "fold change": "-1.35 (inactive)"},
      {"smiles": "O=C(CSc1nc(-c2ccco2)cc(C(F)(F)F)n1)NCc1cccnc1", "fold change": "-1.4 (inactive)"},
      {"smiles": "CCCCNS(=O)(=O)c1ccc(C)c(-c2nnc3c4ccccc4c(C)nn23)c1", "fold change": "-1.28 (inactive)"},
      {"smiles": "O=c1c2ccccc2[nH]c(=S)n1CCCN1CCc2ccccc2C1", "fold change": "-2.32 (active)"},
      {"smiles": "CC1CCCN(S(=O)(=O)c2cccc(-c3cn4cccnc4n3)c2)C1", "note": "(centres undefined)", "fold change": "-1.53 (inactive)"},
      {"smiles": "O=C(O)C1CCN(c2nc3ccccc3n2Cc2ccccc2F)CC1", "fold change": "1.02 (inactive)"},
      {"smiles": "CC1CCCCN1c1nnc(NC(=O)Cn2c(=O)oc3ccccc32)s1", "note": "(centres undefined)", "fold change": "1.11 (inactive)"},
      {"smiles": "COc1ccccc1Nc1nc(N)nc(CSc2ncccn2)n1", "fold change": "-1.15 (inactive)"}
    ]}
  ]
}
